{
  "source": "PubChem BioAssay (NCATS)",
  "note": "Results filed as inconclusive are left out. Where a call stands in place of a potency, no number is given. Activity calls are given as the source filed them. Calls follow the shape of the dose curve; as a rule, active = well fitted cell-killing curve with a large enough effect; inconclusive = small, poorly fitted or top-dose-only effect, or effect the other way; inactive = flat fitted curve, though single readings scatter.",
  "data": [
    {"tested_on": "CAOV3", "assay": "Primary qHTS to identify gynecologic anti-cancer compounds using libraries of approved drugs and bioactive compounds (AID 1345084); also: nearly all actives have a fitted effect of over 55% in size", "settings": "Gynecologic cancer cell panel viability, ATPlite luminescence, 48 h; series mostly up to 57.5 µM", "summary_of_the_method": "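Cells, 1,000 per well, plated 16 h, then exposed 48 h at 37 C to compounds. Viability by ATPlite luminescence after 15 min at room temperature.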", "values": [
      {"smiles": "CCN1CCc2nc(N)oc2CC1", "Potency": "inactive"},
      {"smiles": "CCn1cc(C(=O)O)c(=O)c2cc3c(cc21)OCO3", "Potency": "inactive"},
      {"smiles": "CCc1c(C)[nH]c2c1C(=O)C(CN1CCOCC1)CC2", "note": "(stereo not given)", "Potency": "inactive"},
      {"smiles": "COC(=O)[C@@H](N)Cc1ccc(O)c(O)c1", "Potency": "inactive"},
      {"smiles": "CCOC(=O)c1cnc2c(cnn2CC)c1NN=C(C)C", "Potency": "inactive"},
      {"smiles": "Cc1scc2c1N(C(=O)CN1CCN(C)CC1)c1ccccc1NC2=O", "Potency": "inactive"},
      {"smiles": "CC(C)(C)NCC(O)c1cc(O)cc(O)c1", "note": "(stereo not given)", "Potency": "inactive"},
      {"smiles": "CC1=C(C)C(=O)C(CCCCC#CCCCC#CCO)=C(C)C1=O", "Potency": "inactive"},
      {"smiles": "NC(=O)c1cn(Cc2c(F)cccc2F)nn1", "Potency": "inactive"},
      {"smiles": "CC(=O)OC(C)C[N+](C)(C)C", "note": "(stereo not given)", "Potency": "inactive"},
      {"smiles": "NC(Cc1ccc(Cl)cc1)C(=O)O", "note": "(stereo not given)", "activity change, negative = cytotoxicity": "0.059% [at 0.462 µM] (inactive)"},
      {"smiles": "FC(F)(F)c1ccccc1-n1ccnc1", "Potency": "inactive"},
      {"smiles": "CCCCNc1ccc(C(=O)OCCN(C)C)cc1", "Potency": "inactive"},
      {"smiles": "O=C(O)CCCCCCCC(=O)O", "Potency": "inactive"},
      {"smiles": "CCN(CC)CCNC(=O)c1cc(S(C)(=O)=O)ccc1OC", "Potency": "inactive"},
      {"smiles": "O=C(O)CN(CCOCCOCCN(CC(=O)O)CC(=O)O)CC(=O)O", "activity change, negative = cytotoxicity": "7.4% [at 0.462 µM] (inactive)"},
      {"smiles": "CCN1CCC[C@H]1CNC(=O)c1c(O)c(Cl)cc(Cl)c1OC", "Potency": "inactive"},
      {"smiles": "CCCN(CCC)C(=O)C(CCC(=O)O)NC(=O)c1ccccc1", "note": "(stereo not given)", "Potency": "inactive"},
      {"smiles": "CN1C[C@H](C(=O)N[C@]2(C)O[C@@]3(O)[C@@H]4CCCN4C(=O)[C@H](Cc4ccccc4)N3C2=O)C[C@@H]2c3cccc4[nH]cc(c34)C[C@H]21", "Potency": "inactive"},
      {"smiles": "NC(N)=NC(=O)Cc1c(Cl)cccc1Cl", "Potency": "inactive"}
    ]}
  ]
}
